# Assay outcomes (PubChem)
# Shown are actives, neighbours in structure and some others; about 4.5% of the full set was active somewhere.
# TPT1 inhibitor: blocks Candida albicans tRNA 2'-phosphotransferase; recombinant caTPT1, FP RNA substrate dephosphorylation; inhibition, % at 5 µM; 300,000 tested, 0.81% active; AID 1962;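 active = inhibition above the mean of all tested compounds plus 3 SD, set per screening campaign, cut at about 24% in these data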
# dFosB activator: activators of mouse delta FosB homodimer; activation, % at 25 µM; P13346; 340,000 tested, 0.99% active; purified delta FosB, TAMRA-CDK5 oligo fluorescence polarization; percent of positive-control signal above neutral wells;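 active = mean activation above about 17%, with every replicate also reaching it, limit read from the data, passing the limit was not always enough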
# Rpn11 block: blocks the human proteasome subunit Rpn11 | 360,000 tested, 0.59% active | inhibition, % at 20 µM | human 26S proteasome, Ub4-pepOG fluorescence polarization; 20S core pre-blocked with epoxomicin;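 active = inhibition at 20 µM, scaled to each plate's controls, above about 33%, limit read from the data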
# Target sequence (O00487 whole entry, looked up): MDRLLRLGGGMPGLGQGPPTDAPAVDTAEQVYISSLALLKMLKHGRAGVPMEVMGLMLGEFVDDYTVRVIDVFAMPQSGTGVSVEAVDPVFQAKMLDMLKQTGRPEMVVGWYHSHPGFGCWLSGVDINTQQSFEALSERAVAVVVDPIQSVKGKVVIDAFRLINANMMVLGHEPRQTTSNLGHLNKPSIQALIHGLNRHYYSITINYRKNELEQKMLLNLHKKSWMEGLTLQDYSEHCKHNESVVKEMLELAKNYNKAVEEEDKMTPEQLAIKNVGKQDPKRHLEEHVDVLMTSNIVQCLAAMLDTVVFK
# NR3A LBD binder: modulators (binders) of human NR3A ligand-binding domain; AID 1259313; 340,000 tested, 2.5% active; Tm shift relative to glycine control, % at 25 µM; NR3A LBD differential scanning fluorimetry, Tm shift; 0% = protein alone, 100% = glycine-bound protein;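 active = melting temperature shift of at least 10% of the positive control shift, at one fixed dose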
# EBNA-1 inh: blocks EBNA-1 binding to DNA. EBNA-1 DNA binding, fluorescence polarization. inhibition, % at 14.8 µM. 300,000 tested, 0.34% active; in the data active = inhibition above about 28%
# ZTA counter: blocks Epstein-Barr virus ZTA, an EBNA-1 counter-screen. P03206. 320,000 tested, 0.15% active. inhibition, % at 11 µM. AID 2234. ZTA-DNA binding, fluorescence polarization; in the data active = inhibition above about 33%
# Target sequence (P03206 whole entry, looked up): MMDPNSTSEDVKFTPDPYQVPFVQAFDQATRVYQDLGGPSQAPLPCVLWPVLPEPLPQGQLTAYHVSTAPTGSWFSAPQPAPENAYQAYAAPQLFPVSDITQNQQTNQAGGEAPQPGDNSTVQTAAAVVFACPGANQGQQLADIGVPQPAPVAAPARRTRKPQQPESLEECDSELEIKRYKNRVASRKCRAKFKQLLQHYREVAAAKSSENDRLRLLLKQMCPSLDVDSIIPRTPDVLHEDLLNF
# A number is an active result; . = inactive; ? = inconclusive; / = no result given.
SMILES,TPT1 inhibitor,dFosB activator,Rpn11 block,NR3A LBD binder,EBNA-1 inh,ZTA counter
CCn1c(C)c(C)c2cc(C(=O)N3CCc4ccccc4C3)ccc21,.,18.6,.,.,.,.
O=C(CSc1nc(=O)n(CCCN2CCOCC2)c2c1CCCC2)Nc1cccc(F)c1,.,.,.,.,.,.
C=CCOc1ccc(/C=N/NC(=O)c2c(C)nc3ccc(Cl)cn23)cc1,.,.,.,.,.,.
CCOC(=O)c1nnc(-c2ccccc2)nc1Oc1ccc(Cl)cc1,.,.,.,10.8,.,.
COc1cc2nc(Nc3ccc(C)c(C)c3)nc(N)c2cc1OC,.,105.4,.,15.6,.,.
COc1ccc(C(=O)Nc2cc3c(cc2OC)CCCC3)cc1Br,.,.,.,11,.,.
O=c1c2cc(Br)ccc2[nH]c(=S)n1Cc1ccccc1,.,.,.,11,.,.
CCc1nc2c(OCc3ccccc3)cccn2c1N(C)C(C)=O,/,/,.,/,/,/
CCOC(=O)c1ccc(NC(=O)COc2ccc(CNC3CCCCC3)cc2OC)cc1,.,.,.,.,.,.
Cc1ccc(Nc2nc3ccccc3o2)cc1F,.,.,.,12.1,.,.
COc1ccc(-c2csc(C(C)(O)c3ccc(F)c(F)c3)n2)cn1 (stereo unspecified),/,/,.,/,/,/
O=C(CCCSCCCC(=O)NN=Cc1ccccc1)NN=Cc1ccccc1,/,.,.,.,/,/
O=C(OCN1C(=O)c2ccccc2C1=O)c1cccc(S(=O)(=O)N2CCOCC2)c1,.,.,.,.,.,.
COc1cc([N+](=O)[O-])cc(/C=N/NC(=O)C(C)Nc2cccc3ccccc23)c1O (stereo unspecified),.,.,.,.,.,.
CN(CC(=O)Nc1ccc(Cl)c(C(F)(F)F)c1)C(=O)/C=C/c1ccco1,.,.,.,.,.,.
COCCCn1c(SCc2cccc(C(F)(F)F)c2)nc2cc(OC)c(OC)cc2c1=N,.,.,.,10.4,.,.
Cc1nc2ccc(NC(=O)c3nn(C(C)C)c(=O)c4ccccc34)cc2s1,.,.,.,17,.,.
CCCN(CC(=O)Nc1cc(Cl)cc(Cl)c1)CC(=O)Nc1ccc(F)c(F)c1F,.,.,.,20,.,.
Cc1ccc(NC(=O)c2ccc(NS(=O)(=O)c3c(C)noc3C)cc2)cc1C,.,.,.,30.1,.,.
Cc1ccc(/C=C(\C#N)C(=O)NC(C)C)o1,.,.,.,.,.,.
COC(=O)c1c(-c2ccc(OC)cc2)oc2ccc(-c3ccc(OC)nc3)cc12,.,.,.,.,.,.
C=CCn1c(SCc2nc3sc(C(=O)O)c(C)c3c(=O)[nH]2)nnc1-c1ccc(F)cc1,.,.,.,.,.,.
CC(C)(C)c1cc(C(=O)N/N=C/c2ccccn2)n[nH]1,.,.,.,.,.,.
Cn1c(=O)c2c(ncn2CC(=O)OCCCC(=O)c2ccc(Br)cc2)n(C)c1=O,/,.,.,18,/,/
CC(C)Cc1csc(NC(=O)c2ccccc2Cl)c1C(=O)O,.,.,.,11.6,.,.
SMILES,TPT1 inhibitor,dFosB activator,Rpn11 block,NR3A LBD binder,EBNA-1 inh,ZTA counter
O=C(Nc1ccc2nsnc2c1)c1ccc2c(c1)OCO2,.,.,.,14.1,.,.
O=C(Nc1ccc(NC(=O)c2cccs2)cc1)c1ccc2c(c1)OCO2,.,?,.,13.7,.,.
O=Nc1[nH]c(=O)c(/C=C(\O)c2ccccc2)nc1NO,/,.,.,.,/,/
CSc1ccc(S(=O)(=O)N2CCC(C(=O)NCCN3CCOCC3)CC2)cc1,.,.,.,.,.,.
Cc1cc(C)nc(/N=C(\N)Nc2ccc(OCCC(C)C)cc2)n1,.,.,.,.,.,.
COc1cc2nc(Nc3ccc(C)c(Cl)c3)nc(N)c2cc1OC,.,59.5,.,27.6,.,.
COc1ccc(NC(=S)NC(NC(=O)c2cccc3ccccc23)C(Cl)(Cl)Cl)c([N+](=O)[O-])c1 (stereo unspecified),.,.,.,12,.,.
COc1ccc(NC(=O)c2cc(S(=O)(=O)NCC3COc4ccccc4O3)ccc2F)cc1 (stereo unspecified),.,.,.,.,.,.
FC(F)(F)c1ccccc1CNCc1ccc2c(c1)OCO2,/,.,.,.,/,/
COc1ccc(CCN2C(=O)CS/C2=N\NC(=O)c2cccs2)cc1OC,.,.,.,.,.,.
O=C(N/N=C/c1cccc(Oc2ccccc2)c1)c1ccc(O)cc1O,/,.,.,31,/,/
CCC(=O)N1CCc2cc(Br)cc(S(=O)(=O)NCCN3CCCC3)c21,.,.,.,.,.,.
Cc1ccc(NC(=S)NNC(=S)Nc2ccc(C)cc2C)cc1,.,.,.,11.3,.,.
CC(C)(C)OC(=O)N1CCC[C@H]1c1nnc(SCC(=O)Nc2ccc(Br)cc2)o1,.,.,.,29,.,.
CC(=O)Nc1ccc(CN2C(=O)C(Cc3ccccc3)ON=C2c2ncccc2C)cc1 (stereo unspecified),/,/,.,/,/,/
C/C(=N\NC(=O)C(=O)Nc1ccc(C)cc1)c1ccncc1,.,.,.,.,.,.
Cc1ccc(CN2CCSc3ccc(C(=O)NC4CCN(Cc5ccccc5)CC4)cc32)cc1,.,43,.,.,.,.
COc1ccc(NC(=O)C2CC(=O)N(Cc3ccco3)C2)cc1Cl (stereo unspecified),/,.,.,.,/,.
O=c1ccc2[n+]([O-])c3ccc(O)cc3oc-2c1,/,40,.,.,/,/
CC1=C(C(=O)OC(C)C)C(c2cccc([N+](=O)[O-])c2)n2c(cc(=O)[nH]c2=S)N1 (stereo unspecified),.,.,.,.,.,.
O=C(Nc1ccnn1C1CCN(C(=O)c2ccc(F)cc2)CC1)C1CCOC1 (stereo unspecified),.,.,.,.,.,.
O=C1C2CCC(C2)C1CN1CCOCC1 (stereo unspecified),/,.,.,.,/,/
Cc1ccc(CN(C)C(=O)c2ccc(S(=O)(=O)N(C)c3ccccc3)cc2)o1,/,.,.,22,/,/
O=C(Nc1ccccc1)c1ccccc1NS(=O)(=O)c1ccc(Cl)s1,.,.,.,21.7,.,.
Oc1[nH]c2ccc(Br)cc2c1N=Nc1ccc(C(F)(F)F)cn1,.,.,.,21,.,.
SMILES,TPT1 inhibitor,dFosB activator,Rpn11 block,NR3A LBD binder,EBNA-1 inh,ZTA counter
O=C(O)COc1ccccc1C=NNc1ccc([N+](=O)[O-])cc1S(=O)(=O)Nc1ccc(Cl)cc1,/,.,.,24,/,/
CCOc1cccc(C(=O)N/N=C/c2coc3ccccc3c2=O)c1,.,.,.,.,.,.
O=C(O)c1ccc(COc2ccccc2Cl)cc1,.,.,.,13,.,.
Oc1ccc(C[C@H]2CNC(=S)N2CC2CCCN2C[C@H](Cc2ccccc2)N2C[C@H](Cc3ccc(O)cc3)N(CC3CCCCCC3)C2=S)cc1 (stereo partly specified),/,?,.,33.2,/,/
Cc1cc(C)c2c(=O)n(CC(=O)NCCCN3CCOCC3)sc2n1,.,.,.,19,.,.
CN1CCN(CC(=O)Nc2ccccc2[N+](=O)[O-])CC1,.,.,.,.,.,.
